“And” between values parts separate entries of the source, which are not always exact repeats. Equal values may be shown once. Inconclusive results are not listed. Where a call stands in place of a potency, no number is given. The source holds several records for some structures; these can differ, active in one and inactive in another. The source made the active and inactive calls. Unless noted, the call rests on the fitted dose curve; in most records, active means well fitted curve in the direction sought with a large enough effect in the repeat runs; inconclusive means weak or mixed curves; inactive means no such curve, though single readings can be large; an effect the other way counts as inactive or inconclusive.
Key:
[1] = qHTS assay to identify small molecule antagonists of the glucocorticoid receptor (GR) signaling pathway - cell viability counter screen (AID 720693); further: nearly all actives have a fitted effect of over 55% in size
[2] = qHTS assay for identifying genotoxic compounds that show differential cytotoxicity against isogenic chicken DT40 cell lines with known DNA damage response pathways - wild type cell line (AID 743012); further: nearly all actives have a fitted effect of over 60% in size; further: potency means the concentration at half of the fitted maximal effect
Summary of the method: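 Cytotoxicity in repair-proficient parental chicken DT40 cells serves as the comparator for Rad54/Ku70- and Rev3-deficient lines. Cells were exposed to compounds for 40 h at 37 C/5% CO2, and ATP-based luminescence (CellTiter-Glo) measured viability.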

[3] = qHTS assay for identifying genotoxic compounds that show differential cytotoxicity against isogenic chicken DT40 cell lines with known DNA damage response pathways - Rev3 mutant cell line (AID 743014); further: nearly all actives have a fitted effect of over 55% in size; further: potency means the concentration at half of the fitted maximal effect
[4] = qHTS assay for identifying genotoxic compounds that show differential cytotoxicity against isogenic chicken DT40 cell lines with known DNA damage response pathways - Rad54/Ku70 mutant cell line (AID 743015); further: nearly all actives have a fitted effect of over 60% in size; further: potency means the concentration at half of the fitted maximal effect
[5] = qHTS assay to identify small molecule antagonists of the androgen receptor (AR) signaling pathway - cell viability counter screen (AID 743033; further: nearly all actives have a fitted effect of over 45% in size; further: potency means the concentration at half of the fitted maximal effect)
[6] = target: Androgen receptor (Homo sapiens) (UniProt P10275); assay: qHTS assay to identify small molecule antagonists of the androgen receptor (AR) signaling pathway (AID 743035; active means well fitted inhibition curve with a large enough effect in the signal ratio in the repeat runs, not every such curve was filed as active; the % refers to the signal ratio)
Summary of the method: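 Steps: seed AR-UAS-bla GripTite HEK293 cells, incubate 4 h at 37C; pin in test compound, then add agonist R1881; incubate 16 h at 37C; add LiveBLAzer B/G FRET substrate, 2 h at room temperature; read fluorescence.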

[7] = target: Androgen receptor (Homo sapiens) (UniProt P10275); assay: qHTS assay to identify small molecule agonists of the androgen receptor (AR) signaling pathway (AID 743036; active means well fitted activation curve with a large enough effect in the signal ratio in the repeat runs, with a control signal flat, not every such curve was filed as active; the % refers to the signal ratio)
Summary of the method: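 AR-bla HEK293 cells, 2,000/well; 4 h preincubation 37C/5% CO2; compound (DMSO) 16 h at 37C; LiveBLAzer B/G FRET substrate 2 h RT; fluorescence intensity read-out.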

[8] = target: Androgen receptor (Homo sapiens) (UniProt P10275); assay: qHTS assay to identify small molecule agonists of the androgen receptor (AR) signaling pathway using the MDA cell line (AID 743040; further: nearly all actives have a fitted effect of over 20% in size)
Summary of the method: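 Luciferase agonist assay: 16 h compound exposure at 37C without CO2 in MDA-kb2 AR-luc cells, whose MMTV promoter responds to both AR and GR. Luminescence measured after 30 min room-temperature incubation with ONE-Glo.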

[9] = qHTS assay to identify small molecule antagonists of the androgen receptor (AR) signaling pathway using the MDA cell line - cell viability counter screen (AID 743041; further: nearly all actives have a fitted effect of over 45% in size)
Summary of the method: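 Viability read by CellTiter-Fluor fluorescence in the same wells as the antagonist screen, added after 15.5 h of a 16 h, 37C exposure. Human breast carcinoma MDA-kb2 AR-luc cells, compounds co-dosed with agonist R1881.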

[10] = target: Androgen receptor (Homo sapiens) (UniProt P10275); assay: qHTS assay to identify small molecule antagonists of the androgen receptor (AR) signaling pathway using the MDA cell line (AID 743042; further: nearly all actives have a fitted effect of over 55% in size)
Summary of the method: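 Antagonist mode: compounds plus R1881 agonist added to MDA-kb2 AR-luc cells, incubated 16 h at 37C. Luciferase reporter luminescence quantified, with multiplexed CellTiter-Fluor readout for cell viability.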

[11] = qHTS assay to identify small molecule antagonists of the thyroid receptor (TR) signaling pathway - cell viability counter screen (AID 743064); further: nearly all actives have a fitted effect of over 50% in size; further: potency means the concentration at half of the fitted maximal effect
Summary of the method: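 GH3.TRE-Luc cells, 4 h pre-plating; cpd + T3 1 nM final; 37 °C 23.5 h; CellTiter-Fluor 30 min; fluorescence read.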

[12] = qHTS assay to identify small molecule antagonists of the thyroid receptor (TR) signaling pathway (AID 743065); further: nearly all actives have a fitted effect of over 55% in size; further: potency means the concentration at half of the fitted maximal effect
Summary of the method: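 Antagonism measured as loss of luciferase signal in GH3 cells stably carrying a TRE-luciferase reporter, co-treated with compound and T3 (1 nM final) for 23.5 h at 37 C. Viability was read in the same well by CellTiter-Fluor.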

[13] = test system: thyroid hormone receptor (rat, GH3 cells); assay: qHTS assay to identify small molecule agonists of the thyroid receptor (TR) signaling pathway (AID 743066; calls by dose curve; further: potency means the concentration at half of the fitted maximal effect)
[14] = qHTS assay to identify small molecule antagonists of the estrogen receptor alpha (ER-alpha) signaling pathway - cell viability counter screen (AID 743074; calls by dose curve;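 further: HEK293 cells carrying ER-alpha-UAS-bla reporter stimulated with 17beta-estradiol; nearly all actives have a fitted effect of over 45% in size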)
[15] = target: Estrogen receptor (Homo sapiens) (UniProt P03372); assay: qHTS assay to identify small molecule agonists of the estrogen receptor alpha (ER-alpha) signaling pathway (AID 743075; calls by dose curve;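 further: HEK293 GripTite cells with ER-alpha and UAS-driven beta-lactamase reporter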)
[16] = target: Estrogen receptor (Homo sapiens) (UniProt P03372); assay: qHTS assay to identify small molecule agonists of the estrogen receptor alpha (ER-alpha) signaling pathway using the BG1 cell line (AID 743079); further: nearly all actives have a fitted effect of over 20% in size
[17] = qHTS assay to identify small molecule antagonists of the estrogen receptor alpha (ER-alpha) signaling pathway using the BG1 cell line (AID 743080; calls by dose curve;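 further: BG1 cells stimulated with 17beta-estradiol alongside compound; series mostly up to about 70 µM; nearly all actives have a fitted effect of over 25% in size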)
Summary of the method: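 Luminescence from a 4×ERE-luciferase reporter in BG1-Luc-4E2 cells served as read-out. Cells, pre-cultured 5 days in stripped-serum phenol-red-free medium, were exposed to compound with 17beta-estradiol co-stimulation for 21.5 h at 37 C.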

[18] = qHTS assay to identify small molecule antagonists of the estrogen receptor alpha (ER-alpha) signaling pathway using the BG1 cell line - cell viability counter screen (AID 743081);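 further: compound given together with 17beta-estradiol as the ER stimulus; series mostly up to about 70 µM; nearly all actives have a fitted effect of over 45% in size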
[19] = target: Aromatase (Homo sapiens) (UniProt P11511); assay: qHTS assay to identify aromatase inhibitors (AID 743083); further: nearly all actives have a fitted effect of over 55% in size; further: potency means the concentration at half of the fitted maximal effect
[20] = target: Estrogen receptor (Homo sapiens) (UniProt P03372); assay: qHTS assay to identify small molecule antagonists of the estrogen receptor alpha (ER-alpha) signaling pathway (AID 743069; active means well fitted curve in the direction sought with a large enough effect in the signal ratio in the repeat runs, not every such curve was filed as active; the % refers to the signal ratio)
Summary of the method: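 Antagonist mode: compounds in DMSO were co-added with 17beta-estradiol to ER-alpha-bla HEK293 cells (2% charcoal-stripped serum) and left 18 h at 37C. Reporter inhibition was measured as FRET fluorescence after 2 h LiveBLAzer substrate at room temperature.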

Sequence of Aromatase (Homo sapiens) (P11511 whole entry, looked up): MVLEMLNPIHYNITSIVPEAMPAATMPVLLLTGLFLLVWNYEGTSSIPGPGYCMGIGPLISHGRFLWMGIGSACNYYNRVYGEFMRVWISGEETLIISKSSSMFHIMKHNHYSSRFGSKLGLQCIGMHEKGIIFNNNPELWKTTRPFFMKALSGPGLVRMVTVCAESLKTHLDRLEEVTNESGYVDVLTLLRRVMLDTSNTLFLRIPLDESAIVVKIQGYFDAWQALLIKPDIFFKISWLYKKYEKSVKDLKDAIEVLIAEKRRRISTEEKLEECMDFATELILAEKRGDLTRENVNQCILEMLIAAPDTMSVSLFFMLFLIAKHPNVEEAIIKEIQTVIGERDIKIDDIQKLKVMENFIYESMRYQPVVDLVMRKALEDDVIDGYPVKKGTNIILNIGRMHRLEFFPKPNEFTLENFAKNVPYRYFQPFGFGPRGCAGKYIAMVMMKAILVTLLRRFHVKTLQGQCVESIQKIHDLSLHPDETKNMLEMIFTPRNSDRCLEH
Sequence of Estrogen receptor (Homo sapiens) (P03372 whole entry, looked up): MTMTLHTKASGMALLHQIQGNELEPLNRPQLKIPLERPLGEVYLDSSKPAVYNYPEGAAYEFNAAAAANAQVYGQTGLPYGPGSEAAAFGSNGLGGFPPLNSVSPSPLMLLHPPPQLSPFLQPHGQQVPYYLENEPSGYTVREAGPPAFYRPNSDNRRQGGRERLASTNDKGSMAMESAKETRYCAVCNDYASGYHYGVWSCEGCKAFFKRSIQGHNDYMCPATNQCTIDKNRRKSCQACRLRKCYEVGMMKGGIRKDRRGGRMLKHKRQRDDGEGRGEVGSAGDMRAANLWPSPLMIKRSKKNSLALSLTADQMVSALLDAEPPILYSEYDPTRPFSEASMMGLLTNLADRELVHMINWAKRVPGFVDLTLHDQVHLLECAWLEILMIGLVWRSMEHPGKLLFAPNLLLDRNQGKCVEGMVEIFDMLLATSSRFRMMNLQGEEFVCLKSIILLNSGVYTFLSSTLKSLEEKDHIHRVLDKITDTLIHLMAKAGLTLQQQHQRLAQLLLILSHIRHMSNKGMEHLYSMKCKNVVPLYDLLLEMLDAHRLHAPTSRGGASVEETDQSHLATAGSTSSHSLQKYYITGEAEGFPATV
Sequence of Androgen receptor (Homo sapiens) (P10275 whole entry, looked up): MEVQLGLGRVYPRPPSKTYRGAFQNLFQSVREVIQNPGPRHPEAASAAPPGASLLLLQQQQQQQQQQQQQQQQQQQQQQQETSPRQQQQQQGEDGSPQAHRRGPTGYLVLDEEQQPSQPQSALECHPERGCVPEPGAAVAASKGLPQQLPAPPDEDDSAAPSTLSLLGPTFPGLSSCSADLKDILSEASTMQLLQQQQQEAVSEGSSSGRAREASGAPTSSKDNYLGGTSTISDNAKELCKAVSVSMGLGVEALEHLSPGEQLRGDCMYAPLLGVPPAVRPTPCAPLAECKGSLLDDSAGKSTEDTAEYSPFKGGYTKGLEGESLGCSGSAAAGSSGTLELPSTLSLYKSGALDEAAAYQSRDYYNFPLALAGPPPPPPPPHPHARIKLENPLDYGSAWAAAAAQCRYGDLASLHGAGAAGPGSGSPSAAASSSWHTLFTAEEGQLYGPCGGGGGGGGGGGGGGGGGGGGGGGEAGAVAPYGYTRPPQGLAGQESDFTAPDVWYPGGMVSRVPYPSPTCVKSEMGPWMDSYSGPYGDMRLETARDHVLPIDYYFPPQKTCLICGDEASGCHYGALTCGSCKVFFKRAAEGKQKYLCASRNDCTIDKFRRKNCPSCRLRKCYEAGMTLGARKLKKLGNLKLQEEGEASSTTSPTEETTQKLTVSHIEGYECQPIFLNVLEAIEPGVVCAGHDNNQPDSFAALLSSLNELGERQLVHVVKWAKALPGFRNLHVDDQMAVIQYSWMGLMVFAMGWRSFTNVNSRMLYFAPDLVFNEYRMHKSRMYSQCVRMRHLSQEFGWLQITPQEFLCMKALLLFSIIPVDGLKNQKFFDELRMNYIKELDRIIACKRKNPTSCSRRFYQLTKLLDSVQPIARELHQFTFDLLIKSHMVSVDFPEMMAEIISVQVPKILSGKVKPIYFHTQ

| SMILES | outcome [1] | Potency [2] | Potency [3] | Potency [4] | Potency [5] | outcome [6] | Potency [7] | Potency [8] | Potency [9] | outcome [10] | Potency [11] | Potency [12] | Potency [13] | outcome [14] | Potency [15] | Potency [16] | Potency [17] | Potency [18] | Potency [19] | Potency [20] |
| --- | --- | --- | --- | --- | --- | --- | --- | --- | --- | --- | --- | --- | --- | --- | --- | --- | --- | --- | --- | --- |
| CCc1cccc(C)c1N | inactive | inactive | inactive | inactive | inactive | inactive | inactive | inactive | inactive | inactive | inactive | inactive | inactive | inactive | inactive | inactive | inactive | inactive | inactive |  |
| Cc1ccc2oc(=O)ccc2c1 | inactive | inactive | inactive | inactive | inactive |  |  |  | inactive |  |  | inactive | inactive | inactive | inactive | inactive | inactive | inactive | inactive | inactive |
| CC(=O)CC(=O)Nc1ccccc1 | inactive | inactive | inactive | inactive | inactive |  |  |  | inactive |  | inactive | inactive | inactive | inactive |  |  |  | inactive | inactive |  |
| N[C@@H](Cc1cc(I)c(Oc2cc(I)c(O)c(I)c2)c(I)c1)C(=O)O | inactive | inactive | inactive | inactive | inactive |  |  |  | inactive |  | inactive | inactive | 8.4 nM (active) and 10.9 nM (active) | inactive |  |  |  | inactive | inactive |  |
| CCCCCC1=CCCC1=O | inactive | inactive | inactive | inactive | inactive |  |  |  | inactive |  |  | inactive | inactive | inactive | inactive | inactive | inactive | inactive | inactive |  |
| CC(C)(N)CO | inactive | inactive | inactive | inactive | inactive |  |  |  | inactive |  | inactive | inactive | inactive | inactive | inactive | inactive | inactive | inactive | inactive | inactive |
| Fc1ccc(Br)cc1 | inactive | inactive | inactive | inactive | inactive |  |  |  | inactive |  | inactive | inactive | inactive | inactive | inactive | inactive | inactive | inactive | inactive | inactive |
| CC[C@H](C)C(=O)O[C@H]1C[C@@H](C)C=C2C=C[C@H](C)[C@H](CC[C@@H]3C[C@@H](O)CC(=O)O3)[C@H]21 | inactive | 53.1 nM (active) and 5.52 µM (active) and 682 nM (active) | 8.4 nM (active) and 391 nM (active) and 3.8 nM (active) | 53.1 nM (active) and 2.77 µM (active) and 136 nM (active) | 31.3 µM (active) and inactive |  |  |  | inactive |  | 62 µM (active) and 60.8 µM (active) | 62 µM (active) and 54.2 µM (active) | inactive | inactive | inactive | inactive |  | inactive | 11.9 µM (active) and 34.9 µM (active) and 27.2 µM (active) |  |
| CCCCCC/C(C=O)=C\c1ccccc1 | inactive | inactive | inactive | inactive | inactive |  |  |  | inactive |  | inactive | inactive | inactive | inactive |  |  |  | inactive | inactive |  |
| O=C(O)c1ccc(C(=O)O)cc1 | inactive | inactive | inactive | inactive | inactive |  |  |  | inactive |  | inactive | inactive | inactive | inactive |  |  |  | inactive | inactive |  |
| Cc1cc(C)c(C)cc1C | inactive | inactive | inactive | inactive | inactive |  |  |  | inactive |  | inactive | inactive | inactive | inactive | inactive | inactive | inactive | inactive | inactive |  |
| CC(C)c1ccc(S(=O)(=O)O)cc1 | inactive | inactive | inactive | inactive | inactive |  |  |  | inactive |  | inactive | inactive | inactive | inactive | inactive | inactive | inactive | inactive | inactive | inactive |
| C[C@H]1C[C@H]2[C@@H]3CCC4=CC(=O)C=C[C@]4(C)[C@@]3(F)[C@@H](O)C[C@]2(C)[C@@]1(O)C(=O)CO | inactive | inactive | 27.3 µM (active) | inactive and 68.6 µM (active) | inactive |  |  |  | inactive |  | inactive | inactive | inactive | inactive |  |  |  | inactive | inactive |  |
| CC(C)CC(=O)CC(C)C | inactive | inactive | inactive | inactive | inactive |  |  |  | inactive |  | inactive | inactive | inactive | inactive |  |  |  | inactive |  |  |
| COCCCOc1ccnc(CS(=O)c2nc3ccccc3[nH]2)c1C (stereo not given) | inactive | 23.7 µM (active) and 15.3 µM (active) | 29.8 µM (active) and 24.2 µM (active) | 13.3 µM (active) and 19.3 µM (active) | inactive |  |  |  | inactive |  | inactive | 48.4 µM (active) | inactive | inactive |  |  |  | inactive | inactive |  |
| O=C=NCCCCCCN=C=O | inactive | inactive | inactive | inactive | inactive |  |  |  | inactive |  | inactive | inactive | inactive | inactive | inactive | inactive | inactive | inactive | inactive |  |
| CC1CCC2CC1C2(C)C (stereo not given) | inactive | inactive | inactive | inactive | inactive |  |  |  | inactive |  | inactive | inactive | inactive | inactive |  |  |  | inactive | inactive |  |
| c1ccc2scnc2c1 | inactive | inactive | inactive | inactive | inactive |  |  |  | inactive |  | inactive | inactive | inactive | inactive | inactive | inactive | inactive | inactive | inactive |  |

— PubChem BioAssay (Tox21)
